The results in this text go back to publication PMC6602471.

The target in this experiment is RUNX1 (Homo sapiens, UniProt Q01196 1-453). Put plainly: custom PBM; custom protein-binding microarray; buffer, salt, pH and temperature not stated; high values mean tight binding. The note with it: dsDNA, one strand shown.
Chain of RUNX1 (Q01196 whole entry): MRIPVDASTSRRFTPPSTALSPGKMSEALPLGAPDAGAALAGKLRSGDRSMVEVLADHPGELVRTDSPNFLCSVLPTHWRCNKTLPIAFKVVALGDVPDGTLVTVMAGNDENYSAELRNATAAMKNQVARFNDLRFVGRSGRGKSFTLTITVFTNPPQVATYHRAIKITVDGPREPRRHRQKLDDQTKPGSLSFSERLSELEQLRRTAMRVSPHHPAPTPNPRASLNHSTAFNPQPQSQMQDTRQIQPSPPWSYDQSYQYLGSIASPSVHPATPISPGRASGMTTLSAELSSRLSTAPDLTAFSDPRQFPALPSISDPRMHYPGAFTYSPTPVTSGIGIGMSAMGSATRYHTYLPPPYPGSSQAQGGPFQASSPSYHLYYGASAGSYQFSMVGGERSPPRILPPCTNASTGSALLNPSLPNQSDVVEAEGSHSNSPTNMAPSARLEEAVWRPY
“GCATACGGCTGACGTAAGCCACATACGCACACATACACATACACACATACACATACGCAC”: the binding signal is 11 log fluorescence intensity.

For the sequence “GCATACGGCTGAGGTCAGCCACATACGCACACATACACATACACACATACACATACGCAC”, the binding signal was 10.9 log fluorescence intensity. As for “GCGCATATTTCCCGTAAATCATACACGCACACATACACATACACACATACACATACGCAC”, the figure is 10.9 log fluorescence intensity. For “CGCGCACACTGTGGTTGCGCACATACGCACACATACACATACACACATACACATACGCAC”, the binding signal is 11.2 log fluorescence intensity. As for “GCGCACATATCCCGTAAATCATACACGCACACATACACATACACACATACACATACGCAC”, the figure is 10.9 log fluorescence intensity. With “CGCGCCCTCTGTGGTTGCGCACATACGCACACATACACATACACACATACACATACGCAC”, the binding signal is 11.5 log fluorescence intensity. Consider “CGCGCACTGTGTGGTTGCGCACATACGCACACATACACATACACACATACACATACGCAC”, for which the binding signal was 11 log fluorescence intensity. For the sequence “CGCGCACTCTGTGGTAGCGCACATACGCACACATACACATACACACATACACATACGCAC”, the binding signal is 11 log fluorescence intensity. Regarding “GCATACGGCTGACGTCAGCAACATACGCACACATACACATACACACATACACATACGCAC”, the binding signal is 10.9 log fluorescence intensity. As to “GCATACGGCTGACCTCAGCCACATACGCACACATACACATACACACATACACATACGCAC”, the binding signal is 11 log fluorescence intensity.

Take “GCGCACATTTCCCGTATATCATACACGCACACATACACATACACACATACACATACGCAC”: the binding signal is 11 log fluorescence intensity. In the case of “CGCGCACTCTGTGGTGGCGCACATACGCACACATACACATACACACATACACATACGCAC”, the binding signal was 11.1 log fluorescence intensity. As to “GCGCACATTTCCCGTAAATTATACACGCACACATACACATACACACATACACATACGCAC”, the binding signal is 10.9 log fluorescence intensity. “GCATACGGCTGACATCAGCCACATACGCACACATACACATACACACATACACATACGCAC”: the binding signal was 10.9 log fluorescence intensity.
